Screening data deposited in PubChem by National Center for Advancing Translational Sciences (NCATS).
In the library only some 6% were active in any assay of this set; here they are far more common.
D1 potentiator: potentiators of human D1 dopamine receptor. AID 504651. 360,000 tested, 0.036% active. HEK293 TREx D1 cells, calcium flux, dopamine EC20 potentiation. potentiation, % at 10 µM. P21728; in the data active = potentiation above about 30%; also: 0% is about no effect
Target sequence (P21728 whole entry, looked up): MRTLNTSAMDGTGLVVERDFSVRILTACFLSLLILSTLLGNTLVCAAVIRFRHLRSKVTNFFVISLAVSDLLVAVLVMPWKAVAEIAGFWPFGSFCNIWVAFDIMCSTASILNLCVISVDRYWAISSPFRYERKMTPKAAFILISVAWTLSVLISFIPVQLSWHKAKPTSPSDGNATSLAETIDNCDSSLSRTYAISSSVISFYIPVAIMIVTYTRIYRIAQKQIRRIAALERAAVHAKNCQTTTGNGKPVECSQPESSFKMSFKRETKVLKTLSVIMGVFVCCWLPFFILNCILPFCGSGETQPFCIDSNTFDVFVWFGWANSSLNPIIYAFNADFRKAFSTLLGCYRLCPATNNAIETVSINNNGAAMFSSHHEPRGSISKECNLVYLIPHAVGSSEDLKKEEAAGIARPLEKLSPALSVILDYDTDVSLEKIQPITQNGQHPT
D3 antag: blocks the human D3 dopamine receptor. AID 652054. D3R cells, DiscoveRx beta-arrestin luminescence, antagonist mode; hits give low values. 360,000 tested, 2.5% active. max response, negative = inhibition, %. P35462; in the data active = max response below about -50%; inconclusive = no clear call, values can overlap the other calls; also: % is scaled to controls: 0 for no effect and ±100 for the full control effect
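Cells plated overnight at 1500 cells/well, then exposed to library compounds with dopamine controls for 90 minutes at 37 degrees C. DiscoveRx reagent added for 30–60 minutes at room temperature; luminescence read, quantitative HTS format.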
D1 ag: activates the human D1 dopamine receptor. P21728. HEK293 T-REx D1 cells, calcium flux, agonist mode. activation, % at 2 µM. 360,000 tested, 1% active. AID 504660; in the data active = activation above about 30%; also: 0% is about no effect
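Inducible HEK293 T-REx D1 cells, force-coupled to calcium signalling, were plated at 4000 cells/well with tetracycline and held overnight at 30 C. After no-wash calcium dye loading, compound-evoked calcium rise over 180 s flagged agonists.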
D1 antag: human D1 dopamine receptor antagonism. P21728. HEK293 TREx D1 cells, calcium flux, dopamine EC80; hits give low values. activity change, negative = inhibition, % at 10 µM. 360,000 tested, 3.2% active. AID 504652; in the data active = activity change below about -30%; also: % is scaled to controls: 0 for no effect and ±100 for the full control effect
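Antagonism measured as reduced calcium response to an EC80 dopamine addition following 180 s compound pre-read; cells were inducible HEK293 Trex D1 plated overnight at 30 C, read kinetically at 1 cycle/sec.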
DRD3 agonist: agonists of human D3 dopamine receptor. P35462. D3R DiscoveRx beta-arrestin cells, luminescence, 90 min. max activation, %. 410,000 tested, 0.58% active. AID 652048; in the data active = max activation above about 30%; also: 0% is about no effect
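Cells at 1500/well, incubated overnight, then treated with pinned compounds (dopamine as control) for 90 min at 37 degrees C. DiscoveRx reagent added for 30 - 60 minutes at room temperature; luminescence read.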
Active calls of the source: *; u = inconclusive; x = no result shown.

SMILES	D1 potentiator	D3 antag	D1 ag	D1 antag	DRD3 agonist
COc1ccc(OC)c(S(=O)(=O)NCc2cn3c(C)csc3n2)c1	-2	27	2	-1	-1
COCCCNc1nc2c(c(=O)n(C)c(=O)n2C)n1Cc1cccc(OC)c1	1	-19	0	-9	-3
COc1ccc(NS(=O)(=O)c2cccc(C(=O)OCC(=O)Nc3cc(C)on3)c2)cc1	-2	-10	9	-15	2
COc1ccc(CNC(=O)CCCc2cn(C)c3ccccc23)c(OC)c1	0	x	-5	8	-11
COc1ccc(-c2csc(-c3c(N)c(C(=O)c4ccccc4)n4ccccc34)n2)cc1	-2	x	0	-3	1
Cc1cc(Nc2ccc(C)c(C)c2)n2cnnc2n1	-2	x	5	0	0
CNC(C)CCC=C(C)C (configuration not stated)	x	x	x	x	-20
Cn1c2cc(B(O)O)sc2c2cnn(Cc3c(F)cccc3F)c(=O)c21	1	x	4	9	x
Cc1oc(-c2cccc(Cl)c2)nc1Cn1c(SCc2ccc(F)cc2)nc2cccnc21	2	x	7	11	27
CCOc1ccc(NC(=O)c2cc3c(n(-c4ccc(OC)cc4)c2=O)CC(C)(C)CC3=O)cc1	-4	x	1	-8	0
CCN(CCCNC(=O)c1cc2c(=O)n(C)c3ccccc3c2s1)c1ccccc1	-1	x	1	3	-15
Cc1cc2ccccn2c1C(C[N+](=O)[O-])c1ccc(N(C)C)cc1 (configuration not stated)	-2	0	42*	1	6
COc1ccc(NC(=O)COc2ccc(C)nc2[N+](=O)[O-])cc1S(N)(=O)=O	-1	-20	0	-40*	-1
COc1ccc(-c2noc(-c3cc(C(C)C)[nH]n3)n2)cc1	3	x	0	9	6
COc1ccc(Cn2c(-c3ccc(C)cc3)nc3c(c(=O)c4ccccc4n3C)c2=O)cc1	3	3	39*	0	15
COc1ccccc1OCC(O)CN1CCN(C(=O)c2ccccc2)CC1 (configuration not stated)	1	-10	1	-36*	-7
O=C(NCCCN=C1NS(=O)(=O)c2ccccc21)c1ccc(S(=O)(=O)N2CCCCC2)cc1	-1	-14	7	-35*	-14
Cc1cc(OCC(=O)NC2CCN(Cc3ccccc3)CC2)c2c(C)c(C)c(=O)oc2c1	-6	-82*	2	-25	-17
O=C(Nc1cc(Cl)ccc1N1CCOCC1)c1ccc(N2CCCCC2)c([N+](=O)[O-])c1	x	-13	x	x	-11
O=C1CC(C(F)(F)F)=NN1	1	12	3	3	33*
CCN1CCN(c2ccc(NC(=O)c3ccc([N+](=O)[O-])o3)cc2Cl)CC1	-6	-72*	2	-5	-14
CCCCOC(=O)Nc1ccc(C(=O)OCCC)cc1	-16	-5	2	-31*	-1
Cc1cnc(CNC(=O)c2ccc(OC3CCN(C(=O)C4CC4)CC3)cc2)cn1	5	2	2	0	-2
O=C(NC1CCCCC1)C(c1ccnc2ccccc12)n1c(=O)c(-c2ccccc2)nc2ccccc21 (configuration not stated)	x	-68*	x	x	-17
O=C1S/C(=C\c2ccc(N3CCOCC3)o2)C(=O)N1Cc1c(F)cccc1Cl	-14	-16	62*	27	-8
SMILES	D1 potentiator	D3 antag	D1 ag	D1 antag	DRD3 agonist
COc1ccc(CCNC(=O)CSc2cn(CCNC(=O)c3cccc(C(F)(F)F)c3)c3ccccc23)cc1OC	-4	x	-1	3	8
CC1CCN(C(=O)c2ccc(COc3ccccc3Cl)o2)CC1	-3	u	22	-36*	-13
C=CCC(CC=C)(CNC(=O)C(=O)Nc1ccc(Br)cc1)c1ccc(OC)c(OC)c1	-2	x	4	0	-10
Cc1ccc(CCNC(=O)CCCn2c(=O)c3ccccc3n(Cc3ccccc3C)c2=O)cc1	0	x	5	-27	2
CN(C)S(=O)(=O)c1cc(NC(=O)CN2CCN(c3ccccc3F)CC2)ccc1Cl	-12	-7	4	-32*	49*
Cc1ccc(NC(=O)Cn2c(=O)n(CCC(=O)NCc3ccc4c(c3)OCO4)c(=O)c3sccc32)c(C)c1	0	x	2	-34*	2
O=C(NC1CC(=O)N(c2ccc(Cl)cc2)C1)c1cc2ccccc2o1 (configuration not stated)	0	x	-4	x	-30
